Compounds with a hit are over-represented: about 1.6% of the library has one in this group of screens.
cytoskel mod: cytoskeleton assembly modification. inhibition, % at 2 µM. 91,000 tested, 0.18% active. HUVEC TNFa F-actin phalloidin imaging, high content;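 active = inhibition above the batch mean plus 3 SD and confirmed as a hit by visual image inspection, cut at about 30% in these data, passing the limit was not always enough; inconclusive = above the inhibition threshold but rejected on visual inspection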
S1P2 blocker: antagonists of human S1P2 receptor; AID 736; 97,000 tested, 0.21% active; inhibition, % at 5 µM; O95136; cell-based S1P2 antagonist assay, inhibition at 5 uM; in the data active = inhibition above about 45%;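 note: CRE beta-lactamase reporter cells expressing human S1P2 stimulated with S1P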
Target sequence (O95136 whole entry, looked up): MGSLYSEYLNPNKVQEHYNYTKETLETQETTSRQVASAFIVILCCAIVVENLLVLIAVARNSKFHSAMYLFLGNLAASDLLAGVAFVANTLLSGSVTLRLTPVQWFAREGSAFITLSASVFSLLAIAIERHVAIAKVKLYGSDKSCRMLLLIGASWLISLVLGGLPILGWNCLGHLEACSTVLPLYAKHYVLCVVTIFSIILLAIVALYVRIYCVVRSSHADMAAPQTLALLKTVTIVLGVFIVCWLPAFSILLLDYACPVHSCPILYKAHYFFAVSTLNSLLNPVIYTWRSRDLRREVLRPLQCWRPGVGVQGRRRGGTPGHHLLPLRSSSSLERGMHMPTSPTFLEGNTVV
S1P2 ag: S1P2 (human) receptor agonism. O95136. S1P2-expressing cell line, agonist reporter read-out. activation, % at 4.5 µM. 97,000 tested, 0.46% active; in the data active = activation above about 16%
E-sel TNF inh: TNF alpha driven E-selectin expression inhibition. HUVEC TNFa-induced E-selectin immunofluorescence, high content. inhibition, % at 2 µM. 120,000 tested, 0.71% active. AID 1246;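 active = inhibition above the batch mean plus 3 SD, and confirmed as a hit on visual image review, cut at about 43% in these data; inconclusive = passes the inhibition cutoff but fails visual image review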
TNFa cytotox: HUVEC cytotoxicity counter-screen, TNF alpha stimulated | AID 848 | 93,000 tested, 0.17% active | cell count reduction, % at 2 µM | HUVEC TNFalpha-stimulated, Hoechst cell count, imaging;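 active = cell count reduction exceeding the screen mean by over 5 SD, scaled to untreated wells per plate, cut at about 78% in these data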;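 note: cells counted after 24 h of TNF alpha exposure following the 1 h pretreatment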
VCAM1 TNFa inh: reduces TNF alpha induced VCAM1 expression in HUVEC. AID 802. HUVEC TNFa-induced VCAM-1 immunofluorescence, high-content imaging. 95,000 tested, 0.48% active. inhibition, % at 2 µM;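 active = inhibition above the batch mean plus 3 SD, with images confirmed as a hit by eye, cut at about 37% in these data; inconclusive = inhibition above that limit but hit not confirmed in images; inactive = inhibition not above that limit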
Large screens that a line does not name were inactive.

CCOC(=O)N1CCC(N2CCN(S(=O)(=O)c3ccc(Cl)cc3)CC2)CC1	none (no result: cytoskel mod)
Cc1c(N=C/C=C2\N(C)c3ccccc3C2(C)C)c(=O)n(-c2ccccc2)n1C	E-sel TNF inh 63
CCOC(=O)CSc1nc(N)cc(=O)[nH]1	E-sel TNF inh 77
CCCCCOC(=O)Cn1c(SCC(=O)Nc2ccccc2)nc2c1c(=O)[nH]c(=O)n2C	E-sel TNF inh 74
CCN(CC)S(=O)(=O)c1ccc(-c2nnc(SCC(=O)Nc3ccc4c(c3)OCO4)o2)cc1	none (no result: E-sel TNF inh)
COc1ccc(-n2nnnc2S(=O)(=O)Cc2ccc(C(=O)O)cc2)cc1	none
CCN(Cc1cc2cc(C)ccc2[nH]c1=O)C(=O)c1cccc(OC)c1	TNFa cytotox 82, VCAM1 TNFa inh 90 (no result: E-sel TNF inh)
O=C(O)c1cc2nc3c(c(C(F)(F)F)n2n1)CCc1ccccc1-3	VCAM1 TNFa inh 85 (no result: E-sel TNF inh)
COc1ccc2c(CC(=O)OCC(=O)NC(=O)c3cccn3C)coc2c1	none
CCS(=O)(=O)N1CCC(C(=O)NC2CCCCC2)CC1	cytoskel mod 31
Cc1ccccc1-c1cc(-c2ccccc2O)on1	VCAM1 TNFa inh 47
O=C(NC1CCCCC1)N(CCN1CCOCC1)Cc1cc2cc3c(cc2[nH]c1=O)OCCO3	cytoskel mod 33 (no result: E-sel TNF inh)
O=C(Nc1cc(=O)[nH]c2ncnn12)c1ccc(Cl)cc1Cl	E-sel TNF inh 62
CC(=O)N1CCN(CC(=O)Nc2ccc3c(c2)CCC3)CC1	none (no result: cytoskel mod, S1P2 blocker, S1P2 ag, TNFa cytotox, VCAM1 TNFa inh)
O=C(Nc1nnc(SCc2ccccc2)s1)c1cccc([N+](=O)[O-])c1	E-sel TNF inh 64 (no result: cytoskel mod, S1P2 blocker, S1P2 ag, TNFa cytotox, VCAM1 TNFa inh)
O=C(Nc1ccc2c(c1)OCO2)C1CC(=O)N(c2ccc3c(c2)OCCO3)C1 (stereo unspecified)	none (no result: cytoskel mod, S1P2 blocker, S1P2 ag, TNFa cytotox, VCAM1 TNFa inh)
CCCCn1c(NC(=O)c2ccccc2)c(C#N)c2nc3ccccc3nc21	none (no result: E-sel TNF inh)
Cc1ccc([N+](=O)[O-])cc1NC(=O)C(Sc1ccccc1)c1ccccc1 (stereo unspecified)	none (no result: cytoskel mod, S1P2 blocker, S1P2 ag, TNFa cytotox, VCAM1 TNFa inh)
COc1ccc(C(=O)c2c(C(F)(F)F)oc3c2C(=O)c2ccccc2C3=O)cc1	VCAM1 TNFa inh 94
O=C(CCN1C(=O)C2C3C=CC(C3)C2C1=O)Nc1c(F)cccc1F (stereo unspecified)	TNFa cytotox 94
CC1(C(=O)Nc2ccc3ccccc3c2)CC1(Br)Br (stereo unspecified)	none (no result: cytoskel mod, S1P2 blocker, S1P2 ag, TNFa cytotox, VCAM1 TNFa inh)
COCCn1c(SCC(=O)N2CCCCC2)nc2ccccc2c1=O	E-sel TNF inh 96
CCN(CC)S(=O)(=O)N1CCC(C(=O)NC2CCCC2)CC1	none
COc1ccc(-n2nnnc2S(=O)(=O)CC(=O)N2CCCCC2)cc1	S1P2 blocker 53, E-sel TNF inh 82, VCAM1 TNFa inh inconclusive
CCOc1ccc2nc(C)cc(Nc3cccc([N+](=O)[O-])c3)c2c1	none (no result: cytoskel mod, S1P2 blocker, S1P2 ag, TNFa cytotox, VCAM1 TNFa inh)
COc1ccc(N2CCN(C(CNC(=O)C(=O)NCCCn3ccnc3)c3ccco3)CC2)cc1 (stereo unspecified)	none (no result: cytoskel mod, S1P2 blocker, S1P2 ag, TNFa cytotox, VCAM1 TNFa inh)
c1cc2c(cc1CN1CCOCC1)OCO2	none
O=C(N/N=C/c1ccc([N+](=O)[O-])s1)c1cccnc1	E-sel TNF inh 72 (no result: cytoskel mod, S1P2 blocker, S1P2 ag, TNFa cytotox, VCAM1 TNFa inh)
COC(=O)C1=CN(C(C)C)C=C(C(=O)OC)C1c1cc(Br)c(OC)c(OC)c1	S1P2 ag 18
O=C(CSc1ncccn1)NCc1ccccc1Cl	E-sel TNF inh 60
COCCn1c(SCC(=O)Nc2sccc2C(N)=O)nc2cc(Cl)ccc2c1=O	none
CCN(CC)CCN(Cc1cc2cc3c(cc2[nH]c1=O)OCCO3)C(=O)NC1CCCCC1	none
O=C(NCCC1=CCCCC1)c1coc(=O)c(Br)c1	E-sel TNF inh 86
CCOC(=O)COc1ccc(S(=O)(=O)NCc2ccncc2)cc1	none
COc1ccc(NC(=O)c2ccc(CNc3c(NC4CCCCC4)c(=O)c3=O)cc2)cc1OC	E-sel TNF inh 72
CC1=C(C(=O)N2CCN(c3cc(C)ccc3C)CC2)C2(CCC(C)CC2)OC1=O (stereo unspecified)	none (no result: cytoskel mod, S1P2 blocker, S1P2 ag, TNFa cytotox, VCAM1 TNFa inh)
NC(=S)N/N=C/c1ccc(-c2cc(Cl)ccc2Cl)o1	VCAM1 TNFa inh 54
CN(c1ccccc1)S(=O)(=O)c1ccc(NC(=S)Nc2ccccc2)cc1	E-sel TNF inh 87
Cn1c(SCC(=O)NC2CCCCC2)nnc1-c1cccc(N)c1	VCAM1 TNFa inh 54
Cc1ccc(S(=O)(=O)NCc2ccncc2)cc1	none
CCOc1ccc(C=O)cc1CN1CCCCC1	TNFa cytotox 84, VCAM1 TNFa inh 95
CN1/C(=C\C(=O)c2ccco2)C(C)(C)c2ccccc21	S1P2 ag 18
O=C(CCCc1nc2ccccc2s1)NCc1ccccc1F	none (no result: cytoskel mod, S1P2 blocker, S1P2 ag, TNFa cytotox, VCAM1 TNFa inh)
NC(=S)N/N=C/c1ccc(-c2cc(Cl)cc(Cl)c2)o1	none
CCOC(=O)CSc1nc(C)cc(=O)[nH]1	none
Cn1c(=O)[nH]c(=O)c2c1nc(SCC(=O)Nc1ccccc1)n2Cc1ccccc1	none
O=C(c1cccc(C(F)(F)F)c1)N(c1ccccn1)C1CCCCC1	none (no result: cytoskel mod, S1P2 blocker, S1P2 ag, TNFa cytotox, VCAM1 TNFa inh)
O=C(Nc1cc(=O)[nH]c2ncnn12)c1ccccc1	none
CCOC(=O)c1cc2c(ccn2C)n1Cc1ccccc1C	cytoskel mod 63
Nc1ccccc1-c1nnc(-c2ccc(-c3ccccc3)cc2)o1	S1P2 ag 20
CCOc1ccc(-n2c(O)c(/C=N/NC(=O)C3COc4ccccc4O3)c3ccccc3c2=O)cc1 (stereo unspecified)	none (no result: cytoskel mod, S1P2 blocker, S1P2 ag, TNFa cytotox, VCAM1 TNFa inh)
COc1ccc(CNC(=O)c2ccc(CNc3c(NC4CCCCC4)c(=O)c3=O)cc2)cc1	none (no result: cytoskel mod, S1P2 blocker, S1P2 ag, TNFa cytotox, VCAM1 TNFa inh)
O=C(Cn1cnc2c(nnn2Cc2ccc(Cl)cc2)c1=O)NCc1ccco1	none
CN1/C(=C\C(=O)c2cncc(Br)c2)C(C)(C)c2ccccc21	none (no result: cytoskel mod, S1P2 blocker, S1P2 ag, TNFa cytotox, VCAM1 TNFa inh)
CCC(C)n1c(NC(=O)c2ccccc2)c(C#N)c2nc3ccccc3nc21 (stereo unspecified)	S1P2 ag 56
NCCN1CCN(CCN)CC1	VCAM1 TNFa inh 94
CN1/C(=C/C(=O)c2nc(S(C)(=O)=O)ncc2Cl)C(C)(C)c2ccccc21	E-sel TNF inh 90
COCc1cc(=O)[nH]c2cc(NC(=O)C3CC3)c(C)cc12	none
Cc1ccc(S(=O)(=O)Cn2nnnc2C(C(C)C)N2CCN(c3nc4ccccc4s3)CC2)cc1 (stereo unspecified)	VCAM1 TNFa inh 50
CC1(C)CC(=O)C2=C(C1)NCN(Cc1ccc3c(c1)OCO3)C2	E-sel TNF inh 49
c1ccc(-c2nc(N3CCCCC3)nc3ccccc23)cc1	none
CCOc1ccc(S(=O)(=O)NCc2ccncc2)cc1	S1P2 blocker 64 (no result: cytoskel mod)
COc1cccc(-n2c(SCC(=O)Nc3sc4c(c3C(N)=O)CCC4)nc3ccccc3c2=O)c1	S1P2 ag 19
CCN(CC)S(=O)(=O)c1ccc(NC(=O)CSc2nnc(-c3ccc(F)cc3)o2)cc1	E-sel TNF inh 61
Cc1ccc2oc(Nc3nc(-c4ccccc4)cc(=O)[nH]3)nc2c1	E-sel TNF inh 100 (no result: cytoskel mod, S1P2 blocker, S1P2 ag, TNFa cytotox, VCAM1 TNFa inh)
